High-throughput results deposited in PubChem by several laboratories.
HIF-2a block: HIF-2a reporter inhibitors, primary screen, luminescence, 786-0 RCC cells; 786-0 RCC cells HIF-2a reporter, luciferase luminescence, overnight; inhibition, % at 18.8 µM; 360,000 compounds, 0.72% hits;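 active means inhibition of the luminescence signal of 40% or more relative to plate controls, in a single-dose primary screen at 18.75 µM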
TWEAK-Fn14 inh: inhibitors of TWEAK-Fn14 signaling, primary screen, luciferase reporter cells, uHTS; inhibition, % at 10 µM; 360,000 compounds, 2% hits; TWEAK-stimulated Fn14 reporter cells, luciferase luminescence, 8 h; AID 1159606, 2016; in the data active means inhibition above about 50%
TROY signal inh: inhibitors of TROY-driven NF-kB signaling, primary screen, Q293 LMP1-TROYcd cells, NF-kB luciferase, uHTS; Q293 LMP1-TROYcd NF-kB luciferase reporter, 4 h; inhibition, % at 10 µM; 360,000 compounds, 0.98% hits; AID 1347056, 2019;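 active means compounds whose plate-normalised and pattern-corrected inhibition of the luciferase reporter signal at the single screening dose is 50% or more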
MITF TRPM1 inh: inhibitors of MITF-dependent TRPM1 promoter reporter, primary screen, cell-based, SK-MEL-5, single point, luciferase. SK-MEL-5 TRPM1 promoter luciferase, 24 h. inhibition, % at 12.5 µM. 330,000 compounds, 0.83% hits;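 active means mean inhibition across replicates of 60% or more, whatever share of single replicates reaches that level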
LMP1 NFkB inh: EBV LMP1-driven NF-kappaB luciferase reporter inhibitors, primary screen, cell-based, luminescence, single point. LMP1-induced NF-kappaB luciferase reporter cells. inhibition, % at 12.5 µM. 350,000 compounds, 0.69% hits; in the data active means inhibition above about 41%;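 further: 0% = neutral control wells and 100% = reference inhibitor control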
Peg3 promoter: Peg3 promoter-driven luciferase inhibitors, primary screen, cell-based, HeLa, luciferase luminescence | HeLa PEG-Prom luciferase reporter, overnight | inhibition, % at 20 µM | 360,000 compounds, 1.7% hits | AID 588405, 2011;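 active means inhibition of at least 50% at 20 µM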
Active calls of the source: *; . = no result given. Compounds with a hit are over-represented: about 4% of the library has one in this group of screens.

SMILES | HIF-2a block | TWEAK-Fn14 inh | TROY signal inh | MITF TRPM1 inh | LMP1 NFkB inh | Peg3 promoter
COc1ccc(/C=N/Nc2ncnc3sc(C)c(C)c23)cc1 | -79.5 | 5.4 | 10.0 | -30.7 | -17.7 | -42.3
CC(Sc1ccc(S(=O)(=O)N2CCCCC2)cn1)C(N)=O (stereo not given) | 11.1 | 8.7 | -4.7 | . | -5.7 | 1.0
CC(OC(=O)c1cccc(NS(C)(=O)=O)c1)C(=O)Nc1ccc(N2CCOCC2)cc1 (stereo not given) | -14.3 | -13.3 | 26.6 | 4.3 | -10.4 | -8.0
N[C@@H](Cc1ccccc1)C(=O)N1CCC(C(=O)N[C@@H](CCC(=O)O)C(=O)O)CC1 | 10.8 | 7.1 | 4.5 | 13.3 | 5.0 | 2.3
CC(C)(C)/C(O)=C/c1nc2ccccc2[nH]c1=O | -13.4 | 75.0* | 81.5* | -2.0 | -2.9 | -23.1
COc1ccc(NC2=C(C(C)=O)C(c3ccc(OC)c(OC)c3)C(C(C)=O)C(C)(O)C2)cc1 (stereo not given) | 12.3 | 53.7* | 38.5 | -5.0 | 5.0 | 15.5
CC1(C)CC(=O)C2=C(C1)c1c(ccc3ccccc13)NC2c1cc([N+](=O)[O-])cc([N+](=O)[O-])c1O (stereo not given) | 36.1 | 42.0 | 53.3* | 17.5 | -9.5 | 28.8
NC(Cc1ccc(C(F)(F)F)cc1)c1csc(Nc2nccc(C(F)(F)F)n2)n1 (stereo not given) | 15.1 | -15.1 | 3.7 | . | . | 92.4*
O=C(Nc1cccc([N+](=O)[O-])c1)C1COc2ccccc2O1 (stereo not given) | -104.4 | 4.2 | -7.2 | -0.4 | -4.8 | -48.2
Cc1ccc2nc(N(CCCN(C)C)C(=O)CCc3ccccc3)sc2c1 | -15.4 | -5.9 | -2.3 | -5.8 | 3.8 | 53.1*
NC(=O)C1CCCN(S(=O)(=O)c2ccc3ccccc3c2)C1 (stereo not given) | 18.1 | 4.1 | 7.0 | 4.8 | 2.8 | 1.0
CCOC(=O)C1=CCN(S(=O)(=O)c2ccc(F)cc2)C1c1cccc(F)c1 (stereo not given) | 5.9 | 3.8 | 18.6 | . | . | 25.4
COc1c(Cl)cnn(-c2ccccc2)c1=O | 11.2 | 14.3 | -10.8 | 4.0 | -1.2 | 17.9
O=C(NN=Cc1c(O)ccc2ccccc12)c1ccncc1 | -4.2 | -19.0 | 3.6 | 74.8* | 62.2* | 44.7
Cc1c(CCC(=O)NCCCCCC(=O)O)c(=O)oc2c(C)c3oc4c(c3cc12)CCCC4 | 33.3 | -4.6 | 8.2 | -6.2 | 14.9 | 11.1
OC[C@@H]1CN(Cc2ccc(Cl)cc2)C[C@H](n2cnc3c(NC4CCC4)ncnc32)O1 | 1.5 | -11.7 | -2.6 | . | . | 9.0
O=C1C(C2=NC(c3ccccn3)C3C(=O)N(c4ccc(Cl)cc4Cl)C(=O)C23)=C(O)c2ccccc21 (stereo not given) | 15.7 | 0.6 | 25.2 | 89.9* | -9.6 | 51.4*
Cc1cc(C)c2c(c1)/C(=N/Nc1ccc(S(N)(=O)=O)cc1[N+](=O)[O-])CCC2 | 8.1 | -68.7 | 15.1 | -10.4 | 10.7 | 61.2*
CCOc1cc(/C=C2/C(=O)ON=C2C)ccc1OCc1ccccc1F | 16.9 | 22.6 | 4.0 | 39.8 | 6.7 | 96.8*
CCOC(=O)C1=CN(Cc2cccc(-c3ccc(Cl)nc3)c2)S(=O)(=O)N(C)C1C (stereo not given) | -133.9 | 4.1 | -18.9 | -54.5 | -14.1 | -72.0
Cn1c(Cc2ccccc2)nc(=O)c2ccccc21 | 10.0 | 11.3 | -6.1 | . | . | 12.0
Cc1ccc2nc(Cl)c3cc(C(=O)N(CCN(C)C)Cc4ccco4)sc3c2c1 | -15.2 | -26.9 | -2.0 | -5.5 | -9.3 | 93.1*
CC(=O)NCc1ccc(C(=O)CCl)cc1 | 14.6 | 3.1 | 1.0 | 28.8 | -18.4 | 52.7*
CCC(CC)=N/N=C/c1c(O)n(CC)c2cc(C3=NNC(=O)CC3)ccc12 | 17.3 | -44.0 | 3.9 | -8.9 | 5.9 | 2.2
CN(C(=O)COC(=O)COc1ccc(Cl)cc1Cl)c1c(N)n(Cc2ccccc2)c(=O)[nH]c1=O | 7.7 | 12.1 | -5.6 | 6.6 | -5.4 | 4.1
SMILES | HIF-2a block | TWEAK-Fn14 inh | TROY signal inh | MITF TRPM1 inh | LMP1 NFkB inh | Peg3 promoter
CC(C)C(=O)Nc1ccc(C(=O)N/N=C/c2cc(Br)cc(Br)c2O)cc1 | 12.9 | -1.9 | 2.0 | 17.1 | 44.3* | 58.3*
CCCC(C)c1nnc(NC(=O)CCS(=O)(=O)c2ccccc2)s1 (stereo not given) | 5.3 | 57.2* | 3.8 | 7.3 | 10.6 | 10.7
COc1cccc(C(O)c2nc(-c3cccc(CO)c3)cs2)c1 (stereo not given) | -40.3 | -9.6 | -20.9 | . | . | -22.2
CN(Cc1ccco1)C(=O)Cn1nc(-c2ccc(Cl)cc2)ccc1=O | 6.8 | -15.3 | -4.1 | 13.2 | -35.4 | 17.7
CCCNC(=O)c1cc2c(c(-c3cccc(-c4ccc(F)cc4)c3)n1)[C@H](CCO)N(S(=O)C(C)(C)C)C2 (stereo not given in full) | 26.0 | 26.9 | 9.9 | . | . | 50.7*
COCC(C)Nc1ncnc2c1cnn2-c1ccc(Cl)cc1 (stereo not given) | -156.3 | 56.7* | 39.7 | -68.3 | -14.1 | -265.2
Nc1ccc(C(=O)OCC(=O)NC(=O)c2ccccc2)cc1[N+](=O)[O-] | 8.2 | 1.0 | -2.7 | -4.0 | -4.3 | 10.5
CCOC(=O)c1c(C)c(C(=O)Nc2cc(OC)ccc2OC)c(C)n1CC | -56.5 | -8.2 | 16.0 | 10.2 | -2.3 | 56.6*
CN(C)CCCN(C(=O)CCc1ccccc1)c1nc2ccc(Cl)cc2s1 | -20.2 | -3.8 | 7.9 | 5.8 | -20.5 | 108.0*
O=C(O)c1ccccc1NS(=O)(=O)c1ccc(NN=Cc2ccccc2F)c([N+](=O)[O-])c1 | 2.7 | -17.0 | 42.9 | 2.2 | -0.2 | -4.0
CCCCN(C)CC(O)Cn1cc(/C=C/C(=O)c2cccs2)c2ccccc21 (stereo not given) | -28.3 | -25.3 | -48.5 | 90.4* | -19.8 | 43.7
Clc1ccc(-n2cnc3c(Cl)ncnc32)cc1Cl | -0.4 | 9.2 | 16.8 | 4.6 | 18.5 | 74.2*
O=C(c1ccc(CSc2nc3ccncc3[nH]2)cc1)N1CCCCCC1 | -100.7 | 12.3 | -30.4 | -49.7 | 23.1 | -22.5
